# Assay results from PubChem BioAssay.
# Biological target: Fibroblast growth factor 2 (Homo sapiens) (UniProt P09038)
# Assay: FGF2 binders on small-molecule microarrays, primary screen, biochemical, small-molecule microarray, 635/667 nm fluorescence (AID 1133)
# Conditions: small-molecule microarray binding, FGF2, fluorescence 635/667; higher = more signal
# Chain of Fibroblast growth factor 2 (Homo sapiens) (P09038 whole entry, looked up): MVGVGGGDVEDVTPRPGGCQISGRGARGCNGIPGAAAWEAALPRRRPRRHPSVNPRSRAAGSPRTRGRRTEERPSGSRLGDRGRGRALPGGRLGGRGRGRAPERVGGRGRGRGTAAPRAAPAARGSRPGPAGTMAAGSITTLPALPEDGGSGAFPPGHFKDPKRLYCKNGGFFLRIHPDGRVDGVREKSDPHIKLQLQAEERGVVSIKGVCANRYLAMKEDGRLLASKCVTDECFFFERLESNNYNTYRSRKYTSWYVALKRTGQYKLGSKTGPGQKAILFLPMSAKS
row,SMILES,composite z-score
1,C=C(COC)/C(=C/C[C@@H](OC(C)=O)c1cccc(OCCO)c1)c1cc(C(=O)OC)ccc1OC,0.202
2,CC(C)(C)OC(=O)CC[C@]1(C(=O)NCCN2CCOCC2)N=C(c2ccc(OCCCO)cc2)O[C@H]1c1ccccc1CN=[N+]=[N-],-0.962
3,CC(=O)NCCCC[C@@H]1NC(=O)[C@@H]2C[C@H](C(=O)NCCCCCCN(C)C)[C@H](c3ccc(O)cc3)N2C1=O,1.56
4,Cc1ccc(S[C@]2(C(=O)O)CC(=O)N(Cc3ccccc3)[C@@H]2c2ccc(CO)cc2)cc1,0.0167
5,O=C1c2ccccc2[C@](Cc2ccccc2I)(C(=O)NCC(F)(F)F)[C@H](c2ccc(CO)cc2)N1Cc1ccccc1C(F)(F)F,0.381
6,O=C1OCCC=C[C@H]2OC34C=CCN(Cc5ccccc5)C(=O)[C@H]3N(CCO)C(=O)[C@@H]4C12 (stereo partly specified),-0.379
7,C=CCNC(=O)[C@H]1[C@@H]2C(=O)O[C@@H](c3ccccc3)[C@@H](c3ccccc3)N2[C@@H](c2ccccc2OCCO)[C@]12C(=O)N(C(=O)OCCOC)c1ccc(C#CCC(C(=O)OC)C(=O)OC)cc12,1.06
8,COc1ccc([Si](C)(C)[C@H]2[C@H](CC(=O)N3Cc4ccccc4C[C@H]3CO)O[C@@]3(C(=O)N(Cc4cccc(N5CCOC5=O)c4)c4ccccc43)[C@@H]2C)cc1,1.32
9,CC(C)N1CC=CC23O[C@@H]4/C=C\CCCOC(=O)C4[C@H]2C(=O)N(CCO)[C@@H]3C1=O (stereo partly specified),-0.635
10,CC(C)CN1C(=O)[C@@]2(Cc3ccccc31)c1ccccc1C(=O)N(C1CCCCC1)[C@H]2c1ccc(CO)cc1,-0.914
11,COc1cccc([C@@H]2[C@@H](C)CC[C@H]3C(=O)N4[C@H](c5cccc(OC)c5)[C@@H](C)CC[C@H]4C(=O)N23)c1,0.428
12,CO[C@H]1COC(=O)[C@H](Cc2ccccc2)NC(=O)CC=C[C@@H](C)[C@H](OC)COC(=O)CC=C[C@@H]1C,0.144
13,CO[C@H]1COC(=O)[C@@H](OCc2ccccc2)C=C[C@H](C)[C@@H](OC)COC(=O)[C@H](OCc2ccccc2)C=C[C@@H]1C,0.552
14,O=C1O[C@@H](c2ccccc2)[C@@H](c2ccccc2)N2[C@@H](c3ccc(O)cc3)[C@]3(C(=O)Nc4ccccc43)[C@@H](C(=O)N3CCN(c4ncccn4)CC3)[C@H]12,-0.0433
15,O=C1O[C@@H](c2ccccc2)[C@@H](c2ccccc2)N2[C@@H](c3ccc(O)cc3)[C@]3(C(=O)Nc4ccc(C#CC5(O)CCCCCC5)cc43)[C@@H](C(=O)Nc3nc4ccccc4s3)[C@H]12,1.21
16,C=CC[C@]1(C(N)=O)N=C(c2ccc(OCCCO)cc2)O[C@H]1c1ccccc1CN=[N+]=[N-],-0.373
17,COCCOC(=O)N1C(=O)[C@@]2(c3cc(C#CCCO)ccc31)[C@H](C(=O)N1CCCCCCC1)[C@H]1C(=O)O[C@H](c3ccccc3)[C@H](c3ccccc3)N1[C@@H]2c1ccc(O)cc1,0.661
18,C=CCOC(=O)[C@@H]1[C@H]2C(=O)O[C@H](c3ccccc3)[C@H](c3ccccc3)N2[C@H](c2ccc(OCCOC(=O)[C@H]3C[C@H]4C(=O)N5CCC[C@H]5C(=O)N4[C@H]3c3ccc(O)cc3)cc2)[C@@]12C(=O)Nc1ccccc12,1.58
19,CO[C@H]1COC(=O)CC=C[C@@H](C)COC(=O)[C@@H](C)NC(=O)CC=C[C@@H]1C,2.02
20,C=CCN1C(=O)[C@@]2(O[C@@H](CCn3cc([C@H](O)c4ccccc4)nn3)[C@H]([Si](C)(C)c3ccc(OC)cc3)[C@H]2C)c2cc(N3CCOC3=O)ccc21,0.0085
21,CCCC/C=C/[C@H]([C@@H](O)Cc1ccccc1)N(CC#Cc1ccccc1)Cc1ccccc1Br,-1.37
22,CCOC(=O)[C@H]1C/C=C/C[C@H](C(=O)OCC)C(=O)O[C@H]2[C@@H](OC)O[C@H](CO)[C@@H](OC(=O)Nc3ccc(Br)cc3)[C@@H]2OC1=O,0.376
23,COC(=O)c1c(CC[C@@H](CO)NC(=O)N[C@H](Cn2cc(-c3cncn3C)nn2)C(C)C)oc(C(C)=O)c1C(=O)OC,1.11
24,COc1ccc([Si](C)(C)[C@H]2[C@H](CCO)O[C@@]3(C(=O)N(Cc4ccc(N5CCCCC5=O)cc4)c4ccccc43)[C@@H]2C)cc1,0.753
25,O=C1c2ccccc2[C@](Cc2ccccc2I)(C(=O)O)[C@H](c2ccc(CO)cc2)N1C1CCCCC1,1.06
26,CCCNC(=O)[C@@]1(Sc2ccc(C)cc2)CC(=O)N(Cc2ccccc2Cl)[C@@H]1c1ccc(CO)cc1,1.6
